GLS inhibitor – inhibitors of human glutaminase (GLS); O94925; GLS enzymatic activity, qHTS titration; Potency, µM (series often up to 45.5 µM), for the others: at the top dose activity change, negative = inhibition, actives largely listed as inhibitors; hit rate 0.21% among 410,000; AID 624170; note: % is set by controls: 0 for no effect and ±100 for the full control effect
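Read-out is an Amplex red fluorescence increase coupled through glutamate oxidase and HRP, measured before and after 30 min room-temperature incubation. hKGA is in 45 mM KH2PO4 (pH 8.2) with 0.02% Tween-20; glutamine added as 1mM solution.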
PGK inhibitor – inhibitors of T. brucei phosphoglycerate kinase. P07378. Potency, µM (titrated, usually from 57.5 µM), for the others: at the highest dose activity change, negative = inhibition, most hits filed as inhibitors. hit rate 0.043% among 380,000. PGK/GAPDH coupled, Kinase-Glo luminescence, 60 min; note: % is set by controls: 0 for no effect and ±100 for the full control effect; nearly all actives have a fitted effect of over 60% in size
Target sequence (P07378 whole entry, looked up): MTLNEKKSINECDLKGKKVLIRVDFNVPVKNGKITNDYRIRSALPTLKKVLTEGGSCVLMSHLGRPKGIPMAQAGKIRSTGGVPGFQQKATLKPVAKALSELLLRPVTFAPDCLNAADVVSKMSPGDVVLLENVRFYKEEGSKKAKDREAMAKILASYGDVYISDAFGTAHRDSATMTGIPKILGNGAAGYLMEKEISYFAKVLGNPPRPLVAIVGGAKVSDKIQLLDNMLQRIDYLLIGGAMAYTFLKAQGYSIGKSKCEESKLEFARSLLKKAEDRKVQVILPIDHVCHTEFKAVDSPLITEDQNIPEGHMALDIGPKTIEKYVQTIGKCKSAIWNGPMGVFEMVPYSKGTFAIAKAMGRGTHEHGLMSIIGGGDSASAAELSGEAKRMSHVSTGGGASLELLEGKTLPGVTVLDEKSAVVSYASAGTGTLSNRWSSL
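Luminescent ATP detection (Kinase-Glo Plus) follows a 60-minute room-temperature incubation, with wells lacking PGK as controls. Buffer: 100 mM TEA (pH 7.6), 5 mM MgCl2, 0.01% Tween-20. Coupling enzyme GAPDH (100 nM final) supplies unstable 1,3-BPG in-well.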
VDR inhibitor – inhibitors of human vitamin D receptor | P11473 | VDR-SRC2-3 peptide fluorescence polarization, 2 h | Potency, µM, for inactives: max response, negative = inhibition, most hits filed as inhibitors | hit rate 0.93% among 400,000 | AID 504847; note: % is set by controls: 0 for no effect and ±100 for the full control effect
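Inhibition of the VDR/SRC2-3 peptide interaction is quantified by fluorescence polarization. Compounds (23 nl, pintool) incubate with the reagents for 2 hours at ambient room temperature.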
Pin1 inhibitor – blocks the human prolyl isomerase Pin1 | Pin1 FP peptide displacement, HiFluor488, 10 min | Potency, µM (doses to about 115 µM), for the others: top-dose activity, negative = inhibition, hits mostly inhibitors | hit rate 0.009% among 390,000 | AID 504891; active = well fitted inhibition curve with a large enough effect in the polarisation, with a control signal flat, not every such curve was filed as active; inconclusive = small, poorly fitted or top-dose-only effect, or effect the other way, or a change in a side signal; inactive = no such curve, though single readings can be large or run the other way; the % refers to the polarisation; note: % is set by controls: 0 for no effect and ±100 for the full control effect
Target sequence (Q13526 whole entry, looked up): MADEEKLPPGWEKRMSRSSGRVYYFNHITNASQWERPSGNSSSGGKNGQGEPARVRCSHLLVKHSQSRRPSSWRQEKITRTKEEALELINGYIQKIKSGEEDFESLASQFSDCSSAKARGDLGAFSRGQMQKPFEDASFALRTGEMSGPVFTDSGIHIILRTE
Tb PFK inh-1 – T. brucei PFK enzyme inhibition; AID 485367; hit rate 0.17% among 330,000; T. brucei PFK, ADP-Glo luminescence; Potency, µM (titrated, usually from 57.5 µM), for inactives: at the highest dose activity, negative = inhibition, hits mostly inhibitors;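 note: 0% = uninhibited 1x PFK enzyme wells and -100% = no-enzyme wells; nearly all actives have a fitted effect of over 60% in size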
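Compounds were pin-transferred as a titration series up to 57 uM into substrate buffer (0.5 mM F6P, 0.1 mM ATP, pH 8.0), then 1.25 nM PFK was added and reactions ran 45 min before ADP-Glo detection.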
TbPFK ATP – inhibits T. brucei PFK measured by ATP depletion; shares compounds with Tb PFK inh-1; Tb PFK enzyme, ATP depletion, Kinase-Glo Plus luminescence; Potency, µM (highest dose often 57.5 µM), for the others: at the highest dose inhibition; hit rate 47% among 1,100; calls by dose curve; note: nearly all actives have a fitted effect of over 60% in size
Tb PFK inh-2 – validation of T. brucei phosphofructokinase inhibitors | hit rate 41% among 1,100 | purified T. brucei PFK, ADP-Glo luminescence, 45 min | shares compounds with Tb PFK inh-1 | Potency, µM (series often up to 57.5 µM), for inactives: at the highest dose activity change, negative = inhibition, most hits filed as inhibitors | AID 504637;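 note: plate controls were full PFK enzyme control for no effect and no enzyme control for full effect; nearly all actives have a fitted effect of over 60% in size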
The depositor's hits bear a star; i = inactive; ? = inconclusive; · = no result given. This is a sample that favours compounds with a hit; in the whole collection about 1.1% have one here. Unless noted, calls come from the whole dose curve; as a rule, active = well fitted curve in the direction sought with a large enough effect; inconclusive = small, poorly fitted or top-dose-only effect, or another doubt; inactive = no such curve, though single readings can be large; an effect the other way counts as inactive or inconclusive. Potency is the fitted concentration of half-maximal effect.

SMILES | GLS inhibitor | PGK inhibitor | VDR inhibitor | Pin1 inhibitor | Tb PFK inh-1 | TbPFK ATP | Tb PFK inh-2
O=C(NC1CCCCCC1)c1ccc[nH]c1=S | -16% | 0% | ? | 0% | -17% | · | ·
CC1(C)C(=O)Nc2ccccc2N1C(=O)COC(=O)Cc1ccc(Cl)c(Cl)c1 | 3% | -4% | -16% | 1% | 24µM* | ? | ?
C[C@]12CCC3C(C(=O)C[C@H]4C[C@@H](O)CC[C@]34C)C1CCC2=O (stereo not given in full) | 7% | 11% | -13% | 0% | -3% | · | ·
CCOc1ccc(C(C)=O)cc1N1C(=O)C2C3C=CC(O3)C2C1=O (stereo not given) | 18% | -4% | 22µM* | 9% | ? | -20% | ?
Clc1cccc(CN2C3=NCCCN3c3ccccc32)c1 | -2% | 10% | -4% | -3% | ? | ? | ?
Cc1ccc(/C=C2/NC(=O)N(Cc3ccc(Br)cc3)C2=O)o1 | 2% | -1% | ? | 11% | 15µM* | ? | ?
O=C(O)c1ccc2c(c1)C(=O)/C(=C/c1ccccc1)C2=O | 7.1µM* | -23% | ? | · | ? | -16% | ?
Cc1ccc(N/N=C/c2c(C)c(C#N)c(=O)n(C)c2O)cc1C | ? | i | ? | ? | ? | 6% | -3%
CCNS(=O)(=O)c1ccc(NC(=O)Cn2cc([N+](=O)[O-])cn2)cc1 | 0% | 4% | -2% | 1% | 12µM* | 12µM* | ?
CCCCn1nnnc1C(CCSC)N1CCC(n2c(=O)[nH]c3ccccc32)CC1 (stereo not given) | 3% | · | · | · | · | · | ·
NCCOc1ccccc1Cc1ccccc1 | 1% | i | 20% | -1% | 19µM* | ? | ?
NNC(=O)CNc1cccc(Br)c1 | 22% | -6% | 12% | -6% | 15µM* | 21µM* | ?
Cc1cc(C(=O)Nc2ccc3c(c2)OCCO3)nn1C(C)(C)C | 1% | i | -26% | -6% | 2% | · | ·
O=C(Nc1ccc2c(c1)OCO2)c1cccc2c1C(=O)N(Cc1cccnc1)C2 | 1% | -3% | 4% | ? | ? | ? | ?
CCC(C)C1NC(=O)C(NC(=O)C(CC(C)C)N(C)C(=O)C2CCCN2C(=O)C(C)O)C(C)OC(=O)C(Cc2ccc(OC)cc2)N(C)C(=O)C2CCCN2C(=O)C(CC(C)C)NC(=O)[C@H](C)C(=O)[C@H](C(C)C)OC(=O)CC1O (stereo not given in full) | 0% | i | -13% | -2% | · | · | ·
CCN(CC)CCSc1nc2ccccc2c(=O)n1-c1ccc(Cl)cc1 | 3% | -7% | -15% | 126% | · | · | ·
O=C(Nc1cccc(F)c1)N1CC2(CCN(C(=O)Oc3ccccc3)CC2)C1 | · | · | -7% | · | · | · | ·
O=C(O)CCCNC(=O)c1ccc(NC(=O)Cc2ccc(Cl)cc2)cc1 | 1% | i | -1% | 0% | ? | ? | ?
O=S(=O)(c1ccc(F)cc1)N1CCCC1c1cccnc1 (stereo not given) | -2% | -7% | 5% | -1% | 0% | · | ·
Cc1ccc(-n2c(=O)[nH]c3ccc(Br)cc3c2=O)cc1 | -2% | i | 0% | -2% | · | · | ·
S=C(c1ccc(Br)cc1)N1CCN(Cc2ccccc2)CC1 | -12% | i | ? | 6% | ? | 8.5µM* | 27µM*
O=C(O)CCCCC1SCC2NC(=O)NC21 (stereo not given) | 7% | -1% | 6% | 1% | 0% | · | ·
O=C(Nc1ccc(Cl)c(Cl)c1)N1CCSC1c1ccco1 (stereo not given) | 13% | i | -9% | 23% | 13µM* | 12% | -11%
O=C(O)c1ccc(Nc2ncnc3c2cnn3Cc2ccccc2)cc1 | 18% | 3% | ? | 7% | ? | ? | ?
O=C1C(=Cc2ccccc2)N2CCC1CC2 | -2% | -17% | 8% | -1% | · | · | ·
SMILES | GLS inhibitor | PGK inhibitor | VDR inhibitor | Pin1 inhibitor | Tb PFK inh-1 | TbPFK ATP | Tb PFK inh-2
O=C(Nc1ccc(S(=O)(=O)NC2=NCCCCC2)cc1)c1ccc(Cl)c([N+](=O)[O-])c1 | 2% | -1% | 14% | 0% | ? | 13µM* | ?
O=Cc1cn(Cc2cccc([N+](=O)[O-])c2)c2ccccc12 | -7% | i | 1% | -2% | ? | ? | -24%
O=[N+]([O-])c1ccccc1CNc1ccc(F)c(Cl)c1 | -3% | 0% | -7% | 0% | ? | 21µM* | ?
COc1cccc(N2C(=O)NC(=O)/C(=C/c3ccc([N+](=O)[O-])s3)C2=O)c1 | ? | -20% | ? | ? | -20% | · | ·
Fc1ccc(C2CC(c3ccco3)=Nc3ccccc3S2)cc1 (stereo not given) | 0% | -4% | -35% | -2% | ? | 7% | -12%
CCN1C(=O)N/C(=C/c2ccc(C)o2)C1=O | -2% | -6% | 89µM* | 1% | 13µM* | ? | ?
Cc1ccc(/C=C2/C(=O)NC(=O)N(CCc3ccc(F)cc3)C2=O)o1 | 1% | -2% | 73% | 48% | 1% | · | ·
Clc1cccc(CNCCc2ccc3c(c2)OCO3)c1 | -19% | i | -2% | -6% | -21% | · | ·
CC(=O)Nc1ccc([As](=O)(O)c2ccc([N+](=O)[O-])cc2)cc1 | 9% | -6% | 16% | -5% | -2% | · | ·
CCOc1ccc(C(C)=O)cc1Cn1ccsc1=N | 21% | 8% | 0% | 0% | 0% | · | ·
O=C(COc1ccccc1[N+](=O)[O-])N1CCN(CCc2ccccn2)CC1 | 12% | 9% | 5% | -3% | · | · | ·
Cc1nc2cc([N+](=O)[O-])ccc2c(=O)n1-c1ccccc1[N+](=O)[O-] | 0% | i | 2% | -1% | -3% | · | ·
CC(Oc1ccc(Br)cc1)C(=O)N(Cc1nc(-c2ccccc2)no1)C(C)C (stereo not given) | -9% | i | -6% | ? | · | · | ·
CC(C)(C)NC[C@H](O)c1cc(Cl)c(N)c(Cl)c1 | · | · | -2% | · | · | · | ·
O=[N+]([O-])c1ccc(C2CC(c3ccccc3)=Nc3ccccc3S2)cc1 (stereo not given) | -1% | i | ? | 2% | ? | 7% | 1%
